In the assay the target is T1, USP38, Q8NB14.
T1 chain: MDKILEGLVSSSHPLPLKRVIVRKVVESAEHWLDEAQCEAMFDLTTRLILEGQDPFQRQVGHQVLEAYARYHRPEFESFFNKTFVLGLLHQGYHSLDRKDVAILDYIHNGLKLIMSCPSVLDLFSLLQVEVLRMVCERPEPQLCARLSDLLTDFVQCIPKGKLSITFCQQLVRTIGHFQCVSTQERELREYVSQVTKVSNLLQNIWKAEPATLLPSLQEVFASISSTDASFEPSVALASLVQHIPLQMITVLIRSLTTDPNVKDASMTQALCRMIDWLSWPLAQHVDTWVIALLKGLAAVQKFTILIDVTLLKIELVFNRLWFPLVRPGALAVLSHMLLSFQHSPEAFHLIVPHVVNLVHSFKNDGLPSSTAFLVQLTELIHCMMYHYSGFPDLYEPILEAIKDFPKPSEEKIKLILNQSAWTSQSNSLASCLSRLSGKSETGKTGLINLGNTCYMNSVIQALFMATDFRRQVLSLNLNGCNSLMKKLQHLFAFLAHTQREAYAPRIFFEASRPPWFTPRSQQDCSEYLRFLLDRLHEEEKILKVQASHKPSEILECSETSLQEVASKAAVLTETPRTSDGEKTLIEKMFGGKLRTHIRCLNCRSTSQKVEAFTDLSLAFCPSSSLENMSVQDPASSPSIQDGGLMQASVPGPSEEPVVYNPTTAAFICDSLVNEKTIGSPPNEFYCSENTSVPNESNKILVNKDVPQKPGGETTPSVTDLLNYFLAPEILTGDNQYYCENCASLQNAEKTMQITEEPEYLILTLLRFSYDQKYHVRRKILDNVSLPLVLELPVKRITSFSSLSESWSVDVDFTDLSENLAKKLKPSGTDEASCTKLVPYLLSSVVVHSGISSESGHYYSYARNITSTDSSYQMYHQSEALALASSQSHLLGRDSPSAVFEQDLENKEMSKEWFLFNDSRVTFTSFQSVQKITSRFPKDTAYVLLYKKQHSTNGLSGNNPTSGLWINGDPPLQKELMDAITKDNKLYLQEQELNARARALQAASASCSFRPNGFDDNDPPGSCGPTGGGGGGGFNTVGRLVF
In words: median log2 fold change of GCK-ALFA target abundance (FLAG IP / Myc IP barcode read proportion) (log2 ratio); each designed protein is fused to an ALFA-tag nanobody in HEK293 cells to bring the named protein to FLAG-tagged glucokinase (GCK); Myc marks an untargeted standard; higher = target protein stabilised (more abundant). The following applies: target protein: 3xFLAG-MCP-GCK-ALFA reporter; HEK293 landing pad (RPLP). A digest of the protocol:
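HEK293 landing-pad cells received a recombined binder library fused to the ALFA nanobody and were induced with 2 μg mL^−1 doxycycline, then transfected with a plasmid encoding a FLAG-tagged target and a Myc-tagged standard. Lysates were collected after 48 h for anti-FLAG and anti-Myc immunoprecipitation, and the circular RNA barcodes were reverse transcribed, amplified and sequenced. Target abundance for each binder is the median log2 ratio of FLAG to Myc barcode read proportions. Barcodes had to reach a proportion of at least 10^−7 in both replicates, each binder needed at least 3 barcodes per replicate, a pseudocount of 10^−6 was applied, and the two replicates were pooled.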

B1: usp_38_diff_out_2_113_466 (protein)
chain: DPEERAEEAALYRDIILEGAELLLRKAKKGMLTPDRTRVMLGGIVHAAEVAYELDPSVAPDIERVIEKLEEVRELVKDKNPEVAAEIEKAIEELKAILER
As to B1, the “median log2 fold change” value was -0.156.

B2: usp_38_diff_out_2_113_461 (protein)
chain: SEEERKERAEDLKEIITEGSDYLLEKAKKGTLSGDTMIVMIGGIVHAAKEAFALDPSVKPTIEEAIKKLEEIKELYKDRNPEVAKAIEDAIKELKALLAK
On to B2, for which the “median log2 fold change” value is -0.00144.

B3: usp_38_diff_out_24_27_504 (protein)
chain: SEEHEKKLEELKKLLEEILKLLEESKTGDISVRIKASSEIDELFKEIEKILKELGNEEGLKLLKEFKTQAYAVLSRSPDWEEHLKKAKELAKKILELVEK
Regarding B3, the “median log2 fold change” value was 0.3.

B4: usp_38_diff_out_24_27_503 (protein)
chain: EEERKEKIERLKKLLEEILKLLEESRTGDISVRIRASSEIDELAEEIRKILEELGNEEGLELLTEFETQVYAVLSRSPNWEEHFEKAKELAEKILELAKK
Regarding B4, the “median log2 fold change” value was -0.574.

B5: usp_38_diff_out_24_27_505 (protein)
chain: SEELEKALEKALKLLEDIAEDLKEAQKKGPTALFVVKRKHVDEIDKLREELEKLGPELAREVTTILLAFLNRSAADPEKREEYLKEAKEKIKEAFEKHKK
With B5, the “median log2 fold change” value was 0.427.

B6: usp_38_diff_out_2_113_468 (protein)
chain: DPEQKKEEAQLYKDIILEGADKLLELAKKGMLTPDRTKVMLGGIVHAAREAYELDPSVKPVIEEVIEKLEEIKELVKDKNPEIAKEIEEAIEELKKILEE
B6: the “median log2 fold change” value was 0.211.

B7: usp_38_diff_out_2_113_467 (protein)
chain: DPEERREEAELYRDIILEGADKLLRLAERGMLTPDRTRVMLGGIVHAAREAMELDPSTRPTIEEVIEKLERVRKLVEGKNPEIAKEVERAIEELKEILKE
Regarding B7, the “median log2 fold change” value is 0.0135.

B8: usp_38_diff_out_24_27_500 (protein)
chain: EKEKEEKIKKVKELFEEIEKLVKESRTADIAGRIRISSEVDELFEEIRKIAKELGNEEALKLIDKAKAQAFAIISGDENWEEHLKELKKLFEEILKEFEK
For the molecule B8, the “median log2 fold change” value was determined as 0.364.

B9: usp_38_diff_out_2_113_470 (protein)
chain: DPEERKKEAELYKKIILEGAEQLLRLAKKGRLTPDRTRVMLGGIVEAARRAYELDPSVKPVIEEVIKKLEEVEKLVKDKNPEVAAAIKEAIKELKKILKE
On to B9, for which the “median log2 fold change” value was determined as 0.141.

B10: usp_38_diff_out_2_113_463 (protein)
chain: SEEERRERAEDLARIILEGSEYLLEKAKRGTLSGETMITMIGGIVHAAEEAFRLDPSVAPVIKRAIEKLKEIAELYKDKNPEVYEAIKEAIERLEKLLAE
Take B10: the “median log2 fold change” value was -0.229.

B11: usp_38_diff_out_24_27_502 (protein)
chain: EEEKKKKLEEIKKLLEEILALLKASQTGDIATRIKASSEIDELFEKIEKILKELGNEEGLELLTELKTQAYAVLSRSPDWQEHLAKAKELAEKIIKLAKK
For B11, the “median log2 fold change” value amounted to 0.548.

B12: usp_38_diff_out_2_113_460 (protein)
chain: DEEERKELAELYKKTILEGAEKLLKRTKKGTLSTATQIAMLGGIVHAAKEAAKLDPSVKPVLEEVIKKLKEIAELVKDKNPELYAATQKAIEEIEKILKE
Regarding B12, the “median log2 fold change” value amounted to 0.123.

B13: usp_38_diff_out_24_27_499 (protein)
chain: EEEKQKLLKELLKKFEEILKLSEKAVGADLATRIKLSSEIDEKLEEARKLAKELGDEEIEELVTKVEIAANIVLSGSEEAEEALKEIKKLVEELKKKIEE
In the case of B13, the “median log2 fold change” value was found to be 0.204.

B14: usp_38_diff_out_2_113_465 (protein)
chain: EEEERARLTQLYVDTILEGSDQLLRRAKRGTLSSTTMITMIGGIVEAAREAFRLDPSVKPVLEEVAKKLAEIAEIYADKDAETAAAVKAAIAEINALIEA
On to B14, for which the “median log2 fold change” value worked out at 0.0889.

B15: usp_38_diff_out_2_113_464 (protein)
chain: DPEERQRLALLLRDTVVSGADYLLEKAKKGTLSSDTIITMIGGITHAARELAALDPSAKPALEEVAKKLKEIAEIYKDKDEEVKKAVEEAIKEIEALIKA
Take B15: the “median log2 fold change” value was 0.0135.

B16: usp_38_diff_out_24_27_501 (protein)
chain: SAEHEKKLEKAKELLKKILELAEKAQTGDIATRIKASSEIDELFEELKKIAEEENNEELLKLLTELKTKVYAVLSGHPNAEEHLKEAKKLAEKFLEELKK
As for B16, the “median log2 fold change” value was 0.157.
